Rows were chosen to be rich in hits. Some 2% of all compounds tested hit in one or more screens of this group.
CHT block – inhibitors of human choline transporter CHT; CHT-expressing cells, membrane potential dye, choline response; active compounds read low; B-score at 10 µM; hit rate 0.86% among 310,000;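 active means B-score over 3 SD under the library average, and starting fluorescence ratio not unusually high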;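 further: choline stimulus applied at its EC90 after an EC20 pre-addition; B-score computed on integrated fluorescence ratio after choline addition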
CHT PAM – human CHT allosteric activation; CHT-expressing cells, membrane potential dye, choline EC20; active compounds read high; LV-AA mutant CHT in HEK293 cells; B-score at 10 µM; Q9GZV3; hit rate 0.49% among 310,000;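 active means initial fluorescence not abnormally high and integrated response B-score, plate-corrected, over 3 SD above library mean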
Kir21 block – inhibitors of mouse Kir2.1 inward-rectifier potassium channel. AID 1672. P35561. HEK293-Kir2.1, FluxOR thallium flux fluorescence; active compounds read low. B-score at 10 µM. hit rate 0.85% among 310,000;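 active means fluorescence ratio B-score at or below minus 3 SD of library scores, with starting-brightness B-score within 2 SD, cut at about -4.2 in these data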;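 further: channel flux triggered by added potassium and thallium sulfate stimulus; B-score of peak minus minimum fluorescence over baseline after thallium stimulus; more negative B-score means stronger Kir2.1 block with less thallium influx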
Target sequence (P35561 whole entry, looked up): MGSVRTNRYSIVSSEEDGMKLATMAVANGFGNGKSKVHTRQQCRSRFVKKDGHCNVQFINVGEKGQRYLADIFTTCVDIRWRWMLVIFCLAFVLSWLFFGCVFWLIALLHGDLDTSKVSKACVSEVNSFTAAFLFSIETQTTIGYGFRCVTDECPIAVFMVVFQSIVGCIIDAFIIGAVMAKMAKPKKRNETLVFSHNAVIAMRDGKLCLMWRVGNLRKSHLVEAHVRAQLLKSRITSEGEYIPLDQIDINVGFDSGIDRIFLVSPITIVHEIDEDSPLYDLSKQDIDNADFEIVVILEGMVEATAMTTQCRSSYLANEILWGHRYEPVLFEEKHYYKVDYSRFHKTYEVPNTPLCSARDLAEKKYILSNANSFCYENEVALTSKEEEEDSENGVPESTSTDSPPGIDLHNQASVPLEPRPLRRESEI
TAG inh – triacylglycerol accumulation inhibition; AID 651582; H9c2 cells, Nile Red lipid (TAG) fluorescence; cells loaded with 200 µM oleic acid; hit rate 0.66% among 230,000; inhibition, % at 12.5 µM;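 active means pattern-corrected inhibition of lipid staining of at least 50% with the nuclear-stain viability signal not falling by more than 50%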;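 further: 0% = DMSO wells and 100% = triacsin C control wells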
CHT activ conf – confirmation of human choline transporter (CHT) activators. shares compounds with CHT PAM. hit rate 91% among 2,500. CHT-expressing cells, membrane potential dye fluorescence (FDSS); % of choline EC20–EC90 response window; HEK293 expressing CHT LV-AA mutant; choline added at its EC20. activation, % at 10 µM;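 active means primary screen active, with duplicate mean activation above negative control mean plus 3 SD, cut at about 11% in these data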
HEK293 MP dye – CHT activator counter-screen hit in parental HEK293 cells | shares compounds with CHT PAM | membrane potential dye fluorescence (FDSS); measured after EC20 choline addition | ratio readout change at 10 µM, hits read low | hit rate 62% among 2,500;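 active means duplicate-averaged ratio beyond 3 SD from buffer wells, up or down, though filed actives are nearly all decreases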
H9c2 TAG conf – triacylglycerol accumulation inhibition, confirmation; H9c2 lipid accumulation, Nile Red fluorescence; cells loaded with 200 µM oleic acid; hit rate 71% among 990; inhibition, % at 12.5 µM; shares compounds with TAG inh; AID 651629;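 active means mean inhibition across replicates of 40% or more; inactive means mean inhibition below 40%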;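 further: plate controls were DMSO only wells for no effect and Triacsin C treated wells for full effect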
An asterisk follows results filed as active; i = inactive; / = not tested or not shown.

SMILES	CHT block	CHT PAM	Kir21 block	TAG inh	H9c2 TAG conf	others
O=P(O)(O)CN1CCNCCN(CP(=O)(O)O)CCNCC1	/	/	/	56.8*	63.0*
CCCCn1c(O)c(C(CC)=NC(C)c2ccccc2)c(=O)[nH]c1=O (stereo unspecified)	i	i	1.49	/	/
Cc1nn(Cc2ccccc2)c(C)c1C(=O)OCC(=O)Nc1cc(S(C)(=O)=O)ccc1Cl	i	i	1.71	7.4	/
Cc1ccc2c(c1)C(c1ccccc1)=NCC(=O)N2C	i	i	2.78	19.1	/
Cc1ccc(CN2CCCC(C(=O)c3sccc3C)C2)o1 (stereo unspecified)	i	i	0.41	-4.5	/
CCCCn1c(N)c(C(=O)NCc2cccs2)c2nc3ccccc3nc21	i	i	1.26	67.4*	0.9
COC(=O)C1=C(c2ccccc2OCc2ccccc2)C[C@@H]2CC[C@H]1N2C(=O)NCc1ccc(OC)c(OC)c1	/	/	/	56.3*	28.2
Oc1ccc(-[n+]2c(-c3ccccc3)cc(-c3ccccc3)cc2-c2ccccc2)cc1	i	9.77*	-10.2*	12.2	/	CHT activ conf=80.4*;HEK293 MP dye=-26*
Cc1ccc(-c2nc(N3CCOCC3)s[n+]2-c2ccccc2)cc1	i	6.73*	0.01	14.2	/	CHT activ conf=55.4*;HEK293 MP dye=i
COC(=O)C1=C(c2cc3ccccc3s2)C[C@@H]2CC[C@H]1N2C(=O)N1CCOCC1	i	i	-1.12	51.6*	44.9*
CCOC(=O)C(NC(=O)CC)(Nc1ccc(C(O)(C(=O)OCC)C(F)(F)F)cc1C)C(F)(F)F (stereo unspecified)	i	i	-0.41	55.4*	23.4
COc1ccc(OC)c(C(O)C2CCCCN2)c1 (stereo unspecified)	i	i	-0.37	/	/
CCCc1nc2ccc(Br)cc2c(=O)n1-c1ccc([N+](=O)[O-])c(C(F)(F)F)c1	i	i	0.36	/	/	CHT activ conf=1.6;HEK293 MP dye=i
NC(N)=Nc1ccc2[nH]c3c(c2c1)C[C@@]1(O)[C@H]2Cc4ccc(O)c5c4[C@@]1(CCN2CC1CC1)[C@H]3O5	i	8.32*	/	3.7	/	CHT activ conf=11.5*;HEK293 MP dye=-32.8*

Assay outcomes as filed in PubChem.
